For five molecules, composite z-score, composite Z-score and z-score results are on record in PubChem BioAssay.

The target of one test is Albumin (Bos taurus) (UniProt P02769). Nature of the test: compounds binding labelled BSA control protein – biochemical, small-molecule microarray, Alexa647 label, 635/667 nm fluorescence, artefact control for SMM control protein annotation, profiling panel (AID 1118).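 Also: score merges 667 nm emission intensity and signal-to-noise per printed compound spot.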 The following applies: BSA-A647 binding, fluorescence 635 nm, higher = more signal.
Test [1] can be described thus: probe aXIP binding to arrayed compounds – biochemical, NeuroSMM set, 635/667 nm fluorescence, primary screen (AID 1119).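 Also: probe is the protein aXip251-270 applied at 1 µg/mL to compound-printed slides; binding of probe to printed compounds measured as 667 nm fluorescence plus signal to noise.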 The conditions noted are these: small-molecule microarray, higher = more signal, called active from +8 up or from −8 down.
The nature of test [2]: probe aNOTCH3 binding on compound microarray – biochemical, small-molecule microarray, 635/667 nm fluorescence, primary screen (AID 1120).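 Also: probe is a biotin-tagged antibody raised against NOTCH3 rather than NOTCH3 protein; score merges spot fluorescence near 667 nm with spot signal to noise.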 The conditions noted are these: higher = more signal.
Test [3] is described as follows: probe aNOTCH2 binding on compound microarray – biochemical, small-molecule microarray, 635/667 nm fluorescence, primary screen (AID 1121).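 Also: score merges feature fluorescence read at 667 nm with its signal to noise.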 The following applies: higher = more signal.
The target in test [4] is Carbonic anhydrase 2 (Homo sapiens) (UniProt P00918). As to the kind of experiment: compounds binding carbonic anhydrase 2 – biochemical, small-molecule microarray, Alexa647-labelled CAII, profiling panel (AID 1122). The following applies: CAII-A647 binding fluorescence, higher = more signal.
Test [5] can be described thus: COS7 lysate on small-molecule microarray, probe aHis, 635 nm (AID 1123).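 Also: z-score combines 667nm fluorescence intensity with signal-to-noise per printed compound spot.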 The following applies: COS7 cell lysate, fluorescence, higher = more signal.
A short description of test [6]: probe aLAP1 signal on lysate-treated microarray – cell lysate, small-molecule microarray, COS7 lysate, primary screen (AID 1124).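 Also: lysate comes from COS7 cells expressing LAP1 and is applied at 0.3 µg/mL; score merges spot fluorescence near 667 nm with signal-to-noise over triplicate slides.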 The conditions noted are these: probe aLAP1, fluorescence, higher = more signal.
A further test deals with Sam68 (KHDRBS1). Nature of the test: compounds binding KHDRBS1 protein – biochemical, small-molecule microarray, 635 nm fluorescence, primary screen (AID 1125).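 Also: score merges 667 nm channel intensity with signal to noise over triplicate slides.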 The following applies: higher = more signal.
In test [7] the test system is Chordin-like protein 2 (CHRDL2). Nature of the test: compounds binding chordin-like 2 – biochemical, small-molecule microarray, 635 nm fluorescence, primary screen (AID 1126).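 Also: printed compound slides probed with Chrdl2 protein at 4 µg/mL for 1 h at 4 C; score merges 667 nm emission intensity with signal to noise over three replicate slides.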 The conditions noted are these: fluorescence 635 nm, higher = more signal.
Test [8] deals with Concanavalin-A (Canavalia ensiformis) (UniProt P02866). Nature of the test: compounds binding concanavalin A lectin – biochemical, small-molecule microarray, Alexa647 label, 635 nm, artefact control for SMM control protein annotation, primary screen (AID 1127).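 Also: z combines 667 nm emission intensity with signal-to-noise across three replicate slides.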 The following applies: ConA-A647 binding fluorescence, higher = more signal.
The nature of test [9]: compounds binding Alexa647 anti-His antibody – biochemical, small-molecule microarray, 635 nm fluorescence, artefact control for SMM control protein annotation, primary screen (AID 1128).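 Also: score merges feature fluorescence with signal-to-noise for each printed compound spot.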 The conditions noted are these: higher = more signal.
For test [10], the system named is Human papillomavirus type 1a E7 protein (residues 1-88). Nature of the test: HPV1a E7 small-molecule binders, primary screen, biochemical, small-molecule microarray, residues 1-88, 635 nm (AID 1129). The following applies: small-molecule microarray binding, fluorescence 635 nm; higher = more signal.
In test [11] the target is Focal adhesion kinase 1 (Homo sapiens) (UniProt Q05397). As to the kind of experiment: PTK2 protein binding on printed compound slides – biochemical, small-molecule microarray, 635/667 nm fluorescence, BSA, DTT, primary screen (AID 1130).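 Also: composite of spot emission at 667 nm and signal to noise over triplicate slides.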 The following applies: 635 nm fluorescence, higher = more signal.
In test [12] the test system is Fibrinogen (Alexa647-labelled). As to the kind of experiment: Alexa647-fibrinogen binding to printed small molecules – biochemical, small-molecule microarray, 635/667 nm fluorescence, artefact control for SMM control-protein annotation, profiling panel (AID 1131).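 Also: z-score merges 667 nm fluorescence with per-spot signal-to-noise over triplicate slides.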 The following applies: fibrinogen-A647 binding fluorescence, higher = more signal.
Test [13] concerns the target Follistatin (Homo sapiens) (UniProt P19883). As to the kind of experiment: FST protein binding to printed compounds – biochemical, small-molecule microarray, 635/667 nm fluorescence, primary screen (AID 1132). The conditions noted are these: 635 nm fluorescence, higher = more signal.
The target of test [14] is Fibroblast growth factor 2 (Homo sapiens) (UniProt P09038). As to the kind of experiment: basic fibroblast growth factor binding to printed compounds – biochemical, small-molecule microarray, 635/667 nm fluorescence, primary screen (AID 1133). The conditions noted are these: FGF2, fluorescence 635/667, higher = more signal.
Test [15] is described as follows: JC-1 mitochondrial potential readout, lung cancer cells – cell-based, A549, JC-1 fluorescence, basal, 24 h, 100 nL, profiling panel (AID 1138).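 Also: A549 lung adenocarcinoma cells under basal conditions with no added stimulus; test concentration not given here.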 The following applies: higher = more signal.
The next test relates to Lefty1. Nature of the test: Lefty1 protein binding to printed compounds – biochemical, small-molecule microarray, 635/667 nm fluorescence, primary screen (AID 1139). The following applies: fluorescence 635/667, higher = more signal.
Test [16] concerns wheat germ agglutinin (Triticum aestivum), Alexa647-labelled. Nature of the test: Alexa647-WGA lectin binding to printed small molecules – biochemical, small-molecule microarray, 635/667 nm fluorescence, artefact control for SMM control-protein annotation, profiling panel (AID 1140).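 Also: score merges 667 nm feature emission with signal to noise over triplicate slides.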 The conditions noted are these: WGA-A647 binding, 635 nm fluorescence, higher = more signal.
Test [17] addresses Luciferin 4-monooxygenase (Photinus pyralis) (UniProt P08659). As to the kind of experiment: inhibition of purified Photinus pyralis luciferase – biochemical, luminescence, purified enzyme, 2006 set, primary screen (AID 1141).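 Also: cell-free assay with purified firefly luciferase at 100 ng per well in PBS; test concentration not given here.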 The following applies: purified firefly luciferase, SteadyGlo luminescence, 30 min; higher = more signal, called active from +8 up or from −8 down.

The structures appear in SMILES notation. Calls of active or inactive are those of the source.

Concanavalin-A (Canavalia ensiformis), sequence (P02866 whole entry, looked up): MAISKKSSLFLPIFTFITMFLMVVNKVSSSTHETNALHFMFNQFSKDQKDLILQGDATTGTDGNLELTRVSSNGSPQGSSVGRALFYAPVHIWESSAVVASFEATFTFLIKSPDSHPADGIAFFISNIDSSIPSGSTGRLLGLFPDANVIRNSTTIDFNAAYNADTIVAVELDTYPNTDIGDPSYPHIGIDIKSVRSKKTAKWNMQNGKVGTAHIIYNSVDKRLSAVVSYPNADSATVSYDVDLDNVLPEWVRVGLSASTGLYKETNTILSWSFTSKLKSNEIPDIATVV
Albumin (Bos taurus), sequence (P02769 whole entry, looked up): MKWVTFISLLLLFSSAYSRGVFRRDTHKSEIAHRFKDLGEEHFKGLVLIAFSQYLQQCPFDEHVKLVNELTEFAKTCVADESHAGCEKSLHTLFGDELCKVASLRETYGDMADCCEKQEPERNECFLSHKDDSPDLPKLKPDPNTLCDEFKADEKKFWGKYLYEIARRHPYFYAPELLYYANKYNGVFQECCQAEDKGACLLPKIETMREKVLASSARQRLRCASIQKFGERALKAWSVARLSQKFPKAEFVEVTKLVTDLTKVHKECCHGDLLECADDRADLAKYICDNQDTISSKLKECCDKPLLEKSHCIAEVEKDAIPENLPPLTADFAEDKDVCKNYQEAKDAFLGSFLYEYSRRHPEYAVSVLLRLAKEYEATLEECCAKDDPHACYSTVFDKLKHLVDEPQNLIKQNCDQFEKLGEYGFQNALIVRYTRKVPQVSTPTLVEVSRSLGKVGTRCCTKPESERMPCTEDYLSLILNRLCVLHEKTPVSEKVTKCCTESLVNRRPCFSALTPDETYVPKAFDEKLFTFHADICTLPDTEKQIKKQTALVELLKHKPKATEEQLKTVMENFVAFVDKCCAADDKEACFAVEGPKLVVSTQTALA
Follistatin (Homo sapiens), sequence (P19883 whole entry, looked up): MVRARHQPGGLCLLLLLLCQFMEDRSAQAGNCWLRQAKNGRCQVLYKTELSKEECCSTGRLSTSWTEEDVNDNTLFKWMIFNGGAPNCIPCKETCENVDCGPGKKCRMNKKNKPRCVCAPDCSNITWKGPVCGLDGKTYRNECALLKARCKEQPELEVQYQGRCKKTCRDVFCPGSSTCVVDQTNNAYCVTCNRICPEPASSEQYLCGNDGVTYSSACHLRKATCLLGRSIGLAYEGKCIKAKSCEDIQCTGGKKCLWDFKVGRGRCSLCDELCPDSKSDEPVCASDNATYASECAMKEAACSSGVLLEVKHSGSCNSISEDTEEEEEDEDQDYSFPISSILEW
Fibroblast growth factor 2 (Homo sapiens), sequence (P09038 whole entry, looked up): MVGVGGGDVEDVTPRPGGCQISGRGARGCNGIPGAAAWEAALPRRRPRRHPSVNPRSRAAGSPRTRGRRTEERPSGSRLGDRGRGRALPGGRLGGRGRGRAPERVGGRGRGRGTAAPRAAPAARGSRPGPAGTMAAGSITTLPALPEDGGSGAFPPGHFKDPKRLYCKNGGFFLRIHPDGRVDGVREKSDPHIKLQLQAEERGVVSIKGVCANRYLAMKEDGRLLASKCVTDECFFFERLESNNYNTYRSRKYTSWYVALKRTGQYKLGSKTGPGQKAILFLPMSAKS
Focal adhesion kinase 1 (Homo sapiens), sequence (Q05397 whole entry, looked up): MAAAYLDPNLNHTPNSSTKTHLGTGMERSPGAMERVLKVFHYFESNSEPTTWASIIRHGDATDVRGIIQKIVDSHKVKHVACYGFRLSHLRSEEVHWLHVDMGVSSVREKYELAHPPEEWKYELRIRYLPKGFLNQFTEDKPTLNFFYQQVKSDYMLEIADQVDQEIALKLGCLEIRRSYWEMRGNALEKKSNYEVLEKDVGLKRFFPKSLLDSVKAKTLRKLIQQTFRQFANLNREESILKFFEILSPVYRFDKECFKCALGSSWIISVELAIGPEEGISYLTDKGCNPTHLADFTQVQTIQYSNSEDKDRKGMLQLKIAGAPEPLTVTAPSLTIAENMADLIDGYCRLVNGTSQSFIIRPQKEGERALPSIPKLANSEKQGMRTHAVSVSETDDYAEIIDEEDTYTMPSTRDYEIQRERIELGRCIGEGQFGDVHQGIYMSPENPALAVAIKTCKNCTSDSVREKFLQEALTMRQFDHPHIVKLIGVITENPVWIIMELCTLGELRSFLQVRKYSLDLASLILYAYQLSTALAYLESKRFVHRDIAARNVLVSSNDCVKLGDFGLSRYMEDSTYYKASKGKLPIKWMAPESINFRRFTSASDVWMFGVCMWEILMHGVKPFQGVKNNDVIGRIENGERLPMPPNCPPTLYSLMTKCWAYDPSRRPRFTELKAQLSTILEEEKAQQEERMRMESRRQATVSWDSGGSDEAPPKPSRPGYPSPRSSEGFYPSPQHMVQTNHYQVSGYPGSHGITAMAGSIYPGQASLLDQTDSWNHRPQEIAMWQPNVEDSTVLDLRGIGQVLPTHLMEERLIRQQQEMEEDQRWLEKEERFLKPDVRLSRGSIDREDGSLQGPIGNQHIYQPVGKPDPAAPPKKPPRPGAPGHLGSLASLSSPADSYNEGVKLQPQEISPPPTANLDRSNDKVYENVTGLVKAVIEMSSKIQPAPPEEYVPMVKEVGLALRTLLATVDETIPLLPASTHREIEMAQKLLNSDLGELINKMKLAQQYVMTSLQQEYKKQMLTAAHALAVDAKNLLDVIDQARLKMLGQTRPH
Luciferin 4-monooxygenase (Photinus pyralis), sequence (P08659 whole entry, looked up): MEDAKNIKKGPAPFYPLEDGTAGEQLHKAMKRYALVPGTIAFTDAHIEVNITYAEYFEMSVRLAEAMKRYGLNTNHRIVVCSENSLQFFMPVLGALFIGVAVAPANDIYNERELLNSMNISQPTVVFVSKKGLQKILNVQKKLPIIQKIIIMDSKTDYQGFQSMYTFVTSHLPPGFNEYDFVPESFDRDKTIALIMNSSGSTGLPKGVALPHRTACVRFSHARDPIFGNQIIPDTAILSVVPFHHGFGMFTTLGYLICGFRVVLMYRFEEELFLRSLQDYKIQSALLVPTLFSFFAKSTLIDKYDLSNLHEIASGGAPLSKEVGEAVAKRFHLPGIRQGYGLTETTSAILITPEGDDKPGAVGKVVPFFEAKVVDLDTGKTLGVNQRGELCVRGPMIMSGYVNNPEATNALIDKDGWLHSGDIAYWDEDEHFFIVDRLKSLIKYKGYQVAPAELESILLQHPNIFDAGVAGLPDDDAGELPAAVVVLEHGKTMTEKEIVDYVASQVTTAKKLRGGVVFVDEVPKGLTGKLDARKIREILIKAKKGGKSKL

On to `CC(CCC(=O)OC[C@H]1O[C@H](C#Cc2ccccc2)C=C[C@@H]1Oc1ccc(C)cc1)=NOC[C@@H](O)[C@H]1O[C@@H]2OC(C)(C)O[C@@H]2[C@H]1O`, for which the composite z-score is -0.326 in the test with Albumin (Bos taurus); -0.2 in [2]; -0.187 in test [3]; -0.023 in [4]; -0.282 in test [5]; 0.137 in [6]. The composite z-score in the test on Sam68 (KHDRBS1) is 0.14; in test [7], -0.532; in test [8] it was -0.614; in test [9] it was 0.418; in [10] it was -0.106; in test [11] it was 0.0116. Further, the composite z-score in test [12] is -0.38; in [13], -0.382; in test [14] it was -0.448; with Lefty1, 0.131; in test [16] it was -0.604. Besides, in test [1], the composite Z-score is -0.404 (inactive). For the same molecule, the results for the z-score in [15] and in [17] were 0.343 and 0.29 (inactive), respectively.
Consider `COC(=O)C1=C(C)[C@@H](O)[C@@H](C)[C@H](c2c(OC)c(OC)c(C)c(OC)c2OC)O1`, for which the composite z-score with Albumin (Bos taurus) was 0.529; in [2], -0.0615; in test [3], -0.14; in test [4], 0.298; in test [5] it was 0.206; in test [6] it was -0.064. The composite z-score with Sam68 (KHDRBS1) is -0.441; in test [7], 0.336; in test [8], 0.484; in [9], 0.174; in test [10], 0.113; in test [11] it was 0.132. In addition, the composite z-score in [12] is -1.27; in test [13], 0.194; in test [14] it was 0.236; with Lefty1, 0.475; in test [16] it was -0.611. In addition, in [1], the composite Z-score is -0.461 (inactive). The values for the z-score in test [15] and in test [17] were -0.485 and -0.0386 (inactive), respectively.
Consider `CO[C@@H]1COC(=O)CC=C[C@@H](C)[C@@H]2C=C[C@@H](O)[C@@H](COC(=O)CC=C[C@H]1C)O2`, for which the composite z-score with Albumin (Bos taurus) is -0.805; in test [2], 0.0864; in test [3], -0.16; in test [4] it was -0.235; in test [5], -0.635; in test [6], 0.156. Further, the composite z-score with Sam68 (KHDRBS1) is 0.228; in test [7], 1.38; in [8] it was -0.363; in test [9] it was 0.235; in test [10] it was -0.912; in [11], -0.0662. The composite z-score was -1.24 in test [12]; 1.33 in [13]; 1.1 in test [14]; 1.47 with Lefty1; -0.38 in [16]. Also, in [1], the composite Z-score was 0.142 (inactive). In addition, the z-score in [15] was -0.443; in test [17], -2.29 (inactive).
As to `C=CC[C@@H]1C=C[C@H](ON=C[C@@H](OC)[C@H](C)C=CCC(=O)OC)[C@@H](CO)O1`, the composite z-score with Albumin (Bos taurus) is -0.286; in test [2], 0.062; in [3] it was -0.0242; in test [4] it was 0.131; in test [5], 0.336; in test [6], -0.108. Further, the composite z-score in the test on Sam68 (KHDRBS1) is 0.496; in test [7], 0.075; in [8], -0.225; in [9], -0.179; in test [10], 0.296; in test [11] it was 0.191. Besides, the composite z-score in test [12] was -0.613; in test [13], 0.234; in test [14] it was 0.13; with Lefty1, 0.566; in test [16], -1.06. In [1], the composite Z-score was 0.0176 (inactive). Further, the z-score in [15] was -0.019; in test [17] it was 0.191 (inactive).
Take `O=C1[C@H]2[C@H]3[C@H](O)[C@H](O)CC(=NOCc4ccccc4)[C@@H]3CC[C@H]2C(=O)N1C1CCCCC1`: the composite z-score with Albumin (Bos taurus) was 0.0567; in [2] it was -0.0903; in test [3] it was -0.196; in [4], 0.539; in [5] it was 0.737; in [6] it was -0.785. Besides, the composite z-score was 0.357 in the test with Sam68 (KHDRBS1); -0.142 in [7]; -0.0593 in test [8]; 0.157 in test [9]; -0.0419 in test [10]; 0.179 in [11]. Also, the composite z-score is -0.303 in test [12]; 0.207 in test [13]; -0.45 in test [14]; 0.348 in the test with Lefty1; -0.0558 in [16]. The composite Z-score in [1] is -0.718 (inactive). For the same molecule, the z-score in test [15] is -0.134; in test [17] it was 0.0264 (inactive).
